# The panel holds about 83,000 compounds, 20% with a hit somewhere; the sample as a whole holds those more often.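 How to read the values: 0–100, growth inhibition (40 = 60% inhibited); 0, no net growth; -100 to 0, cell death (-40 = 40% of starting cells died; -100 = all dead).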 A number with no mark means an inactive call. Activity calls are given as the source filed them. Rule for the calls: active = growth percent below 10; inactive = the rest.
# System: HL-60(TB) leukemia
# Assay: NCI-60 one-dose screen, 48 h (100 = growth as untreated, 0 = no growth, -100 = all killed)
# Conditions: 10 µM unless noted
row,Structure (SMILES),growth
1,Nc1ncnc2c1N=C(c1ccc3c(c1)OCO3)CC(c1ccc(Cl)cc1)N2 (stereo not given),88.1%
2,CC(C)=CCCC(C)C1=C(O)C(=O)C(C)=CC1=O (stereo not given),-47.1% (active)
3,COC(=O)c1ccc(C)cc1,106%
4,COc1cc(C(C)c2ccc3c(ccn3C)c2)cc(OC)c1OC (stereo not given),-12.1% (active)
5,Oc1ccc2ccccc2c1N=Nc1ccccn1,-32.4% (active)
6,CNCCCNCCCN1C(=O)c2ccc3c4c(ccc(c24)C1=O)C(=O)N(CCCNCc1ccccc1OC)C3=O,-38.1% (active)
7,Nc1nccc(=S)[nH]1,79.9%
8,CC(O)CCNC(c1ccccc1)C(O)c1ccccc1 (stereo not given),102%
9,C=C(C)[C@@H]1CC[C@]2(C(=O)O)CC[C@]3(C)[C@H](CC[C@@H]4[C@@]5(C)C/C(=C/c6cccc(I)c6)C(=O)C(C)(C)[C@@H]5CC[C@]43C)[C@@H]12,7.47% (active)
10,CN(C)C1CCC(NC2=CC(=O)C=CC2=O)CC1 (stereo not given),114%
11,CCn1c(=S)[nH]c2c(=O)n(C)c(=O)n(C)c21,100%
12,O=C1COCCN1c1ccc(Nc2nc(Cl)nc(N3CCOCC3)n2)cc1,90.5%
13,COc1ccc(C(=O)c2nc3ccccc3n2CC(=O)c2ccc(F)cc2)cc1,79.5%
14,Cc1ccc(C(=O)N/N=C/c2ccc3c(c2)OCO3)cc1,90.4%
15,Cc1cc(=O)n(-c2ccc(F)cc2)[nH]1,101%
16,O=[n+]1c2ccccc2n([O-])c2cc(Cl)ccc21,-0.993% (active)
17,CCCCCCCCN(CCCCCCCC)CC(O)c1cc(Cl)ccc1OC (stereo not given),73.4%
18,COc1ccc(C(=NN=C(N)N)c2ccc(OC)cc2)cc1,15.5%
19,NCCCn1c2c(c3cc(-c4ccn[nH]4)ccc3c1=O)C(=O)c1ccccc1-2,39.6%
20,Cc1ccc(/C=C2\CNC/C(=C\c3ccc(C)cc3)C2=O)cc1,-29.1% (active)

row,Structure (SMILES),growth
1,COc1cc(C(=O)c2c(-c3ccccc3)oc3ccccc23)cc(OC)c1O,5.07% (active)
2,COc1ccc2c(c1)C(=O)/C(=C/c1cccnc1)CC2,99.5%
3,Fc1ccc2[nH]cc(-c3nc(-c4c[nH]c5c(Cl)nccc45)cs3)c2c1,35.4%
4,CN(C)Cc1ccc(NC(=O)c2cncc(C#Cc3cnc(N)c4ncccc34)c2)cc1C(F)(F)F,31.1%
5,Cc1c(C2=CCCCC2)c2ccccn2c1C(=O)c1cccc(S(=O)(=O)N2CCOCC2)c1,132%
6,CCCCCCCC/C=C\CCCCCCCCOc1cccc(CC(=O)NCC[N+]2(C)CCCC2)c1,49.3%
7,CCn1c(-c2nonc2N)nc2c(C#CC(C)(C)O)ncc(OC[C@H]3CCCNC3)c21,41%
8,COC(=O)c1c2c(c(C)[n+]([O-])c1C)C(=O)C(NCc1ccc(F)c(F)c1)=CC2=O,-23.6% (active)
9,O=C(/C=C/C12c3ccccc3C(c3ccccc31)C1C(=O)NC(=O)C12)c1ccccc1 (stereo not given),9.79% (active)
10,NCCNc1nc2ccccc2c2c(=O)c3cc(F)cc(Cl)c3sc12,-42.8% (active)
11,O=C(CCl)c1ccc2c(c1)CCCC2,96.9%
12,N[C@@H](Cc1ccccc1)[C@@H](O)C(=O)NCc1ccc(F)cc1,101%
13,CCOC(=O)c1cc2c(n1Cc1cc(OC)cc(OC)c1)-c1oncc1CCC2,5.41% (active)
14,Clc1cccc(CNc2c3ccccc3nc3ccccc23)c1,9.02% (active)
15,COc1ccc(-c2cn[nH]c2-c2cc(OC)c3c(c2)OCO3)cc1,-29% (active)
16,O=C(CN1CCN(c2cc3c(cc2F)c(=O)c(C(=O)O)cn3C2CC2)CC1)Nc1nc(-c2ccc(Cl)cc2)cs1,19.6%
17,O=C(Nc1ccccc1)NS(=O)(=O)c1c[nH]c(=S)[nH]c1=O,77.8%
18,COc1cc(C(=O)/C=C/c2c(C)n([O-])c3ccc(Cl)cc3[n+]2=O)cc(OC)c1OC,-59.5% (active)
19,CN(C)CCC1(c2ccccc2)CCN(C)C1=O (stereo not given),109%
20,c1ccc2c(c1)OC1OC2Oc2ccccc21,80%

# — PubChem BioAssay (NCI)
